Source: ChEMBL document CHEMBL4513216, “Probing the Open Global Health Chemical Diversity Library for Multistage-Active Starting Points for Next-Generation Antimalarials” (ACS Infect Dis, 2020)
In all, about 69,000 compounds went through this assay and about 8,600 (12%) showed an effect of 50% or more. Shown is part of a subset that was picked to be rich in strong results.

These molecules were tested on Plasmodium berghei (assay: Screen against P. berghei liver stage (PbLuc), transformed with Luciferase, at 10uM). Conditions: tested at 10 uM.
Assay type: functional, HepG2

Structure (SMILES)	INHIBITION [%]
CSCCc1ccc(NC(=O)NCc2ccnc(N(C)C)c2)cc1	72.85
CCn1cc(NC(=O)NCCN2CCc3ccccc3C2)cn1	17.5
Cn1nnc2c1CCN(C(=O)C1CCC1)C2COCCN1CCCC1 (configuration not stated)	19.5
Cc1ccc2oc(SCC(=O)NC(C)(C)C)nc2n1	49.1
Cc1c[nH]nc1C1CCCCN1C(=O)CCn1nccc1C (configuration not stated)	57.5
COCCC1(CO)CCCN(C(=O)c2cccnc2OC)C1 (configuration not stated)	43.4
COc1ccc(CN2CCC3(CCCN(C)C3=O)C2)c(OC)c1C (configuration not stated)	5.75
O=c1oc(-c2ccc(F)cc2)nn1CN1CCN(CC2CC2)CC1	30.6
CC(C)(NS(C)(=O)=O)c1nc(-c2ccc(F)cc2Cl)no1	-9.76
CNC(=O)C(C)(C)N1CCC[C@H]1C(=O)NCC(C)C	27.2
O=C1CC(c2cccnc2)c2c(c(C(=O)O)cn2-c2ccccc2F)N1 (configuration not stated)	19.4
O=C(O)c1ccn(-c2ccccc2NC(=O)c2ccccc2Cl)n1	4.1
CCc1nc(CN2CCCC(NCc3nc4ccccc4o3)C2)no1 (configuration not stated)	-21.7
Cc1c(CN2CCCC(C(=O)c3ccccc3)C2)cc(C#N)n1C (configuration not stated)	7.97
CC/C(C)=C/CCN1CCN(C)C2(CCNC(=O)CC2)C1 (configuration not stated)	35.9
Cc1ccc(CN2CC[C@H]3CO[C@H](CN4CCN(C)CC4)[C@H]3C2)o1	45.7
CNC(=O)[C@@H]1C[C@H]2CN(Cc3csc(C)n3)C[C@H]2N1C(C)C	42.4
Cc1cc(-c2cc(S(=O)(=O)N3C[C@H](C4CC4)[C@@H](N)C3)c(C)s2)[nH]n1	25.5
COC1CCN(C(=O)Nc2cc(C(F)(F)F)c[nH]c2=O)CC1	-111
CN1CCC2(C=C(C(=O)N(C)C)c3ccccc32)CC1	63.8
COCCCn1cnnc1CNc1cc(C)nc2ccnn12	27.9
Cc1cc(C(=O)N2CCCC2)ccc1NCC(=O)N1CCOCC1	7.67

Structure (SMILES)	INHIBITION [%]
Cc1ccc(CNCC2CCCN2c2cccnn2)s1 (configuration not stated)	-19.9
CC(C)CC(=O)N1CCCC2(CC(C(=O)Nc3ccccc3)=NO2)C1 (configuration not stated)	3.58
COCCNc1nc2c(c(NCC3CCOC3)n1)CCNCC2 (configuration not stated)	22.3
CN(CC(=O)NCC(F)(F)F)C(=O)c1ccc(C(=O)OC(C)(C)C)cc1	63.7
c1ccc(-n2nc(CNC3CCc4ncnn4C3)c3c2CCC3)cc1 (configuration not stated)	33.25
COc1ncnc(N)c1CNCCc1ccccc1	75.4
CC(C)c1nsc(N2CCS(=O)(=O)CC2)n1	-16.3
c1cc(CCNc2ncc(-c3cnccn3)c(C3CC3)n2)ccn1	28.5
Cc1nccn1C1CCCN(C(=O)c2cc(O)nc3ccccc23)C1 (configuration not stated)	52.7
COc1c(C2CCCN2Cc2cccc(C(N)=O)c2)c(C)nn1C (configuration not stated)	-11.4
Cc1noc(C)c1C(=O)N1C[C@H]2CCC[C@@]2(COc2ccccn2)C1	34.7
Cc1ncnc2c1CCN(Cc1cccs1)CC2	-33
NC(=O)C1(c2cnccn2)CCCN1Cc1cccc(Cl)c1 (configuration not stated)	15.9
CC1c2ncc(COCC3CCOCC3)n2CCN1Cc1cccnc1 (configuration not stated)	12.1
CC(C)c1nnc2ccc(N3CCC(C(=O)NC4CC4)CC3)nn12	-18.9
CCCC(=O)NCC1CCCN(Cc2cc(C)c(C)o2)C1 (configuration not stated)	54.4
Cc1ccc(N2CCc3sc(C(=O)N4CCOCC4)cc32)nn1	-34
COc1ccc(-c2cc(=O)n3c(n2)CCCCC3)cc1	1.45
CN1CC(=O)N(c2cccc(F)c2)CC12CCN(Cc1ccsc1)C2 (configuration not stated)	23.6
Cc1ccsc1CN(C)Cc1nc2c(cnn2C)c(=O)[nH]1	26.3
Cc1cccc(CN2CCC3(CC(C(=O)NCC(C)C)=NO3)C2)c1 (configuration not stated)	76.2
Cc1noc(NC(=O)c2ccc(Br)cc2)n1	91.5

Structure (SMILES)	INHIBITION [%]
O=C(NCc1cncc2c1CCN(CC1CCOC1)C2)c1ccno1 (configuration not stated)	-0.813
O=C(CN1C(=O)CCC1=O)N1CCOC2(CCOCC2)C1	32.4
COCCNS(=O)(=O)c1cccc(CSC)c1	20.2
CC(Cn1ccnc1)NC(=O)N1CCN(Cc2ccncc2)CC1 (configuration not stated)	13.03
CCN(C)c1ccc(CNC(=O)CCn2cc(C)cn2)cc1F	12.8
N#CCCN(CC1CCCO1)C(=O)c1ccsc1 (configuration not stated)	57.9
CCc1nnsc1C(=O)N1CCCC1c1c(C)nn(C)c1OC (configuration not stated)	-25.8
CCN(CC)c1ccc(CNC(=O)C2(C)CCOCC2)cc1F	-37.1
CCc1noc(C(C)N2CCN(Cc3noc(C)n3)CC2)n1 (configuration not stated)	61.3
COc1ccc(F)cc1NC(=O)NCC1(C)COC1	25.25
CCCN1C[C@@H]2CC[C@H]1CN(c1nnc(C(C)C)s1)C2	-11.9
O=C1N(Cc2ccc(F)c(F)c2)CCCC1(O)CNCc1cccnc1 (configuration not stated)	60.9
c1csc(CN2CCCN(c3ccc(Cn4ccnc4)cn3)CC2)c1	52.6
CCOc1cc(CNCC2CN(C3CC3)CCO2)ccc1OC (configuration not stated)	22.3
O=C1CO[C@@H]2CN(C3CCOCC3)C[C@H]2N1Cc1cccc(F)c1	25.2
Fc1ccc2c(C3=CCN(Cc4nnc(C5CCC5)o4)CC3)c[nH]c2c1	34.6
CC(C)CN1CCn2nc(CNc3ncnc4[nH]ccc34)cc2C1	-2.39
COC(=O)Cn1c(=O)[nH]c2cn(-c3ccc(Cl)cc3)c(=O)n21	0.547
COc1cccc(COCC(=O)N2CCCC(c3ccn[nH]3)C2)c1 (configuration not stated)	45.7
CC(C)c1ocnc1C(=O)NC1(c2cccc(F)c2)CCOCC1	60.3
COc1ccc(C(=O)C2CCCN(c3cc(N)ncn3)C2)c(C)c1 (configuration not stated)	60.1
CC(NC1(CNC(=O)CC(C)(C)C)CCOCC1)c1ccccc1 (configuration not stated)	-6.75

Structure (SMILES)	INHIBITION [%]
c1ccc(CN2Cc3[nH]nc(COCC4CC4)c3C2)nc1	30.5
CC(C)(C)c1cc(C[C@H]2CNCC[C@H]2CC(=O)Nc2ccccc2)no1	44.4
O=C1CC2(CCN(Cc3ccccn3)C2)CN1c1cncnc1 (configuration not stated)	-3.41
O=C(Cc1ccon1)Nc1cncc(Br)c1O	-9.23
CN(C)C(=O)[C@H]1C[C@H]2CN(S(=O)(=O)Cc3ccccc3)C[C@@H]1O2	19.9
O=C1CO[C@H]2CCN(C(=O)c3ccc4c(c3)CCCC4)CC[C@@H]2N1	16.675
O=S(=O)(Cc1ccc(F)cc1F)NCCOc1cccnc1	46.1
Cc1ncsc1CNC(=O)N(CCCO)C1CCc2ccccc21 (configuration not stated)	-7.35
Fc1ccccc1CN1CCCC2(CCN(c3ncccn3)C2)C1 (configuration not stated)	74.9
CCC[C@H]1CN(c2nccc(NCC)n2)C[C@@H]1NS(=O)(=O)N(C)C	48.7
Cc1ccc(CN2C[C@H](N(C)Cc3cncnc3)[C@H]3OCCC[C@H]32)o1	-3.77
c1cc(CN2C[C@@H]3OCCN(CCN4CCCC4)[C@@H]3C2)cs1	11.3
CCOC(C)c1noc(CN2CCN(Cc3cccnc3)CC2)n1 (configuration not stated)	34.4
O=S(=O)(c1cc(F)cc(F)c1)N1CCC(Oc2ccc(Cl)cn2)CC1	35.8
O=C(NCCNc1ncccn1)N1CCN(C2CCCC2)CC1	21.6
CCc1cc(N2CCCC(CC)(C(=O)O)C2)nc(N2CCOCC2)n1 (configuration not stated)	39.6
Cc1cc(-c2cnc(NC3CCCCC3)nc2-c2ccco2)on1	60.5
CCOCC(O)CN1CCN(C(=O)Cc2ccc3c(c2)CCO3)CC1 (configuration not stated)	9.25
O=C(NCCN1CCOCC1)c1cnc(-c2ccccc2F)s1	41.6
Cc1nc(CNC(=O)NC2CCN(c3cccc(Cl)c3)C2)no1 (configuration not stated)	56.3
COc1ccc(CN2CCO[C@H]3[C@H](Oc4ccccn4)CC[C@@H]32)cc1	41.2
Cn1ccc(C(=O)N2CCC3(CC2)CC(Nc2cnccn2)CO3)n1 (configuration not stated)	-4.26

Structure (SMILES)	INHIBITION [%]
CC(C)=CCN1C(=O)[C@@H]2CC[C@H]1CN(c1ncccc1F)C2	12.7
O=S(=O)(CCCN1CCCC(Cn2cncn2)C1)c1ccccc1 (configuration not stated)	7.67
CC(C)n1ncc2c1NC(=O)CSC2C(F)(F)F (configuration not stated)	-38
CS(=O)(=O)NC1CCN(C(=O)c2coc(CN3CCOCC3)c2)CC1	34.9
Cc1nc(CN(C)C2CCN(Cc3ccc4c(c3)CCC4)C2)no1 (configuration not stated)	31.3
Cc1cccc(-c2noc(CN3CCn4c(nnc4C4CC4)C3)n2)c1	-14.8
O=C1CC2(CCN(Cc3ccoc3)C2)CN1c1ccc2c(c1)OCO2 (configuration not stated)	60.3
Cc1cc(C)nc(N2Cc3cnn(Cc4ccc(F)cc4)c3C2)n1	22.4
Cc1ccnc(NCc2cn3nc(C)sc3n2)n1	65.2
Cc1cc(N2CCN(CC(=O)N(C)C)CC2)nc(-c2ccncc2)n1	4.74
COc1cc(N2CCC3(CCCN(C(=O)c4cnccn4)C3)C2)ncn1 (configuration not stated)	10.6
COc1ccc(CNC2CCC(O)CC2)cc1OCCCC#N (configuration not stated)	17.8
O=C(NCCNc1ccc(C(F)(F)F)cn1)c1ccc(Cl)cc1F	29.4
O=C(c1cc(Br)ccc1-n1cnnn1)N1CCCCC1	24.2
CN1CCN(C(=O)C2SCCc3sccc32)CC1 (configuration not stated)	39.7
CC(=O)N1CCC(c2noc(C3CCC(=O)N3)n2)CC1 (configuration not stated)	18.4
CCN(CC)CCn1cc(NC2CCN(C(C)(C)C)CC2)cn1	-13.1
CCCN(Cc1ccccc1O)C(=O)Nc1cnn(CCOC)c1	59.7
c1cc(CN2C[C@@H]3OCCN(CC4CC4)[C@@H]3C2)n[nH]1	59.3
